Measurements taken from PubChem BioAssay (NCATS).
Results filed as inconclusive are left out. A number with no mark means an inactive call. Calls of active or inactive are those of the source. Calls come from the whole dose curve; as a rule, active = well fitted inhibition curve with a large enough effect; inconclusive = small, poorly fitted or top-dose-only effect; inactive = flat fitted curve, though single readings scatter.

Test: P-glycoprotein substrates identified in KB-8-5-11 adenocarcinoma cell line, qHTS therapeutic library screen (AID 1346987); note: nearly all actives have a fitted effect of over 65% in size
Conditions: KB-8-5-11 (P-gp overexpressing) viability, CellTiter-Glo, 72 h; series mostly up to 44.5 µM; activity change, negative = cytotoxicity: at the top concentration
Summary of the method: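 P-gp-mediated resistance screen: KB-8-5-11 cells treated 72 h with compounds in dose-response. CellTiter-Glo viability.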
% is set by controls: 0 for no effect and ±100 for the full control effect; potency is the fitted concentration of half-maximal effect.

| SMILES | activity change, negative = cytotoxicity | Potency | outcome |
| --- | --- | --- | --- |
| C[C@H](C/C=C/C(C)(C)O)[C@H]1CC[C@@]2(C)[C@@H]3[C@@H](O[C@@H]4O[C@H](CO)[C@@H](O)[C@H](O)[C@H]4O)C=C4C(CC[C@H](O)C4(C)C)[C@]3(C=O)CC[C@]12C (some centres undefined) | 9.56% [at 17.3 µM] | – | – |
| CCN1CCN(Cc2ccc(Nc3ncc(F)c(-c4cc(F)c5nc(C)n(C(C)C)c5c4)n3)nc2)CC1 | – | 4.11 µM (active) | – |
| C/C=C1\[C@H](OC2OC(COC3OC(CO)C(O)C(O)C3O)C(O)C(O)C2O)OC=C(C(=O)OC)[C@H]1CC(=O)OCCc1ccc(O)cc1 (some centres undefined) | 1.76% [at 17.3 µM] | – | – |
| CN(C)CCn1cc(S(=O)(=O)c2cccc(F)c2)c2cccnc21 | -17.9% | – | – |
| COC(=O)[C@@H](O)[C@H]1[C@@]2(C)CC3(O)[C@@H](C(=O)[C@H]2O)[C@]24O[C@]25CC(=O)O[C@@H](c2ccoc2)[C@]5(C)CCC4[C@]13C (some centres undefined) | – | – | inactive [at 17.3 µM] |
| C/C=C(\C)C(=O)O[C@H]1[C@@H](O[C@]2(COC(=O)CC(C)C)O[C@H](COC(=O)C(C)CC)[C@@H](OC(C)=O)[C@@H]2O)O[C@H](COC(C)=O)[C@@H](O)[C@@H]1O (some centres undefined) | -6.72% [at 17.3 µM] | – | – |
| CCc1c(C)nc2c(-c3cnn(-c4cc(CO)ccn4)c3)c[nH]n2c1=O | 8.59% | – | – |
| CC1=C(CCC(C)CC(=O)O)[C@@]2(C)CCCC(C)(C)C2CC1=O (some centres undefined) | -2.03% | – | – |
| COc1ncc(Nc2ncc([C@H](C)N3CCN(S(C)(=O)=O)CC3)cc2-c2nc(C)nc(N)n2)cc1F | – | 9.2 µM (active) | – |
| c1ccc(-c2ncc(CN3CCN(c4ncccn4)CC3)[nH]2)cc1 | -12% | – | – |
| Cc1cccc(-c2[nH]c(Cc3cccc(C(N)=O)c3)nc2-c2ccc3nccnc3c2)n1 | – | – | inactive |
| C[C@@H]1CC[C@]2(C(=O)O)CC[C@]3(C)C(=CCC4[C@@]5(C)CC[C@H](O)C(C)(C)C5C(O)C[C@]43C)[C@@H]2[C@]1(C)O (some centres undefined) | – | – | inactive [at 17.3 µM] |
| C=CC(C)(C)c1[nH]c2ccccc2c1C[C@@H]1NC(=O)[C@H](Cc2c[nH]c3ccccc23)NC1=O | 0.653% [at 17.3 µM] | – | – |
| CC(C)[C@H]1CC[C@@]2(O)COC(=O)[C@H]2[C@@H]1/C=C(\CO)C(=O)O | 3.28% | – | – |
| Cc1cn(C2C=CC(CO)O2)c(=O)[nH]c1=O (centres undefined) | -1.88% | – | – |
| C[C@@H]1CCC/C=C/[C@H]2CC(=O)C[C@@H]2[C@@H](O)/C=C/C(=O)O1 | – | – | inactive |
| COC(=O)N[C@@H](C)CNc1nccc(-c2cn(C(C)C)nc2-c2cc(Cl)cc(NS(C)(=O)=O)c2F)n1 | -17.3% | – | – |
| CC1(C(=O)O)CCCC2(C)C3CCC4CC3(CCC12)CC4=O (centres undefined) | 8.09% | – | – |
| O=C1CC2(CCCC2)[C@H](O)C(=O)N1CCCCN1CCN(c2ncccn2)CC1 | -18.7% | – | – |
| CC(C)(C)CCN1C[C@@H]2C(CNC(=O)c3cc(Cl)cc(Cl)c3)[C@@H]2C1 (some centres undefined) | -23.6% | – | – |

| SMILES | activity change, negative = cytotoxicity | Potency | outcome |
| --- | --- | --- | --- |
| COc1c2c(c(C)c3c1C(=O)OC3)OC1(C)CC(O)C34OC(OC)(CC(OC(C)=O)C3(C)C1C2)OC4(C)C (centres undefined) | 7.36% [at 17.3 µM] | – | – |
| C=C(C(=O)OC)C1C(O)CC2(C)C(O)CCC(=O)C2C1O (centres undefined) | 0.374% | – | – |
| COc1ccc(-c2cnc3ccc(NCc4ccc(S(N)(=O)=O)cc4)nn23)cc1OC | -0.969% | – | – |
| CN1CCC(Nc2nc(Nc3ccc(Oc4ccccc4)cc3)c3c(=O)[nH]cc(Br)c3n2)CC1 | – | 4.61 µM (active) | – |
| N[C@H]1Cc2ccccc2N(O)C1=O | -9.03% | – | – |
| CC1=CC(=O)C(=C(C)C)CC2C1CCC2(C)O (centres undefined) | -3.42% | – | – |
| CC(Oc1ccc2[nH]nc(/C=C/c3cnn(CCO)c3)c2c1)c1c(Cl)cncc1Cl (centres undefined) | – | 1.03 µM (active) | – |
| C=C(C(=O)O)[C@@H]1CC[C@@]2(C)CC[C@H](O)[C@@]2(C(C)=O)C1 | – | – | inactive |
| C[C@H](NC(=O)CCc1nc2ccccc2c(=O)[nH]1)c1ccccc1 | -18.6% | – | – |
| CC(C)c1cc(C(=O)N2CC[C@H](NC(=O)C3CC3)C2)n[nH]1 | -8.08% | – | – |
| CC1=CC(=O)CC(C)(C)C1CCC(C)O[C@@H]1O[C@H](CO[C@@H]2OC[C@@H](O)[C@H](O)[C@H]2O)[C@@H](O)[C@H](O)[C@H]1O (some centres undefined) | – | – | inactive [at 17.3 µM] |
| CC1(C)C2CC=C(COC3OC(COC4OCC(O)(CO)C4O)C(O)C(O)C3O)C1C2 (centres undefined) | – | – | inactive [at 17.3 µM] |
| Nc1ccc(-c2cccc3c(=O)cc(N4CCOCC4)oc23)cc1 | – | 6.51 µM (active) | – |
| C[C@@H]1C(=O)O[C@H]2[C@H](O)C34[C@H]5C[C@@H](C(C)(C)C)C36[C@@H](OC(=O)[C@@H]6O)O[C@@]4(C(=O)O5)[C@@]12O (some centres undefined) | 8.71% [at 17.3 µM] | – | – |
| O=C1CCC(c2ccccc2)(C2CCN(Cc3ccc(I)cc3)CC2)C(=O)N1 (centres undefined) | -7.06% | – | – |
| C=C1OC2CC(C(=O)O)C=CC2NC1=O (centres undefined) | – | – | inactive |
| CC(C)(C(=O)NCC(F)(F)C(F)(F)F)C(=O)NC1C(=O)Nc2ccccc2-c2ccccc21 (centres undefined) | – | 4.61 µM (active) | – |
| C=C1C(=O)O[C@@H]2C/C(C)=C\C(=O)/C=C(\C)[C@@H](OC(=O)/C(C)=C\C)[C@H](O)[C@@H]12 | – | 4.04 µM (active) | – |
| CC(Cc1cc2c(c(C(N)=O)c1)N(CCCO)CC2)NCCOc1ccccc1OCC(F)(F)F (centres undefined) | – | – | inactive |
